# Test results taken from PubChem BioAssay (NCATS).
# Inconclusive results are not listed. A call without a number means that no potency is given here. The source made the active and inactive calls. Calls come from the whole dose curve; as a rule, active = well fitted cell-killing curve with a large enough effect; inconclusive = small, poorly fitted or top-dose-only effect; inactive = no such curve, though single readings can be large or run the other way.
# Assay: qHTS of pediatric cancer cell lines to identify multiple opportunities for drug repurposing: Primary screen for A673 cells (AID 1347092); note: nearly all actives have a fitted effect of over 45% in size
# Details: A673 Ewing sarcoma viability, CellTiter-Glo ATP luminescence, 48 h; series mostly up to 46 µM
# Summary of the method: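 Cell viability of A673 measured by CellTiter-Glo ATP luminescence after 48 hours compound exposure. Dilution series spanned 0.78 nM to 46 µM (MIPE, 11-point) or 0.59 nM to 46 µM (NPC, 8-point); bortezomib 2.3 uM positive control.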
# Potency is the fitted concentration of half-maximal effect.
row,SMILES,Potency
1,CCN(CC)CCNC(=O)COc1ccc(Cl)cc1,inactive
2,Cc1onc(-c2c(Cl)cccc2Cl)c1C(=O)N[C@@H]1C(=O)N2[C@@H]1SC(C)(C)[C@@H]2C(=O)O,inactive
3,CC(C)(C)NC(=O)[C@@H]1CN(Cc2cccnc2)CCN1C[C@@H](O)C[C@@H](Cc1ccccc1)C(=O)N[C@H]1c2ccccc2C[C@H]1O,inactive
4,C=CCc1ccc(O)c(OC)c1,inactive
5,NCCc1ccn[nH]1,inactive
6,OC[C@H]1O[C@H](O[C@]2(CCl)O[C@H](CCl)[C@@H](O)[C@@H]2O)[C@H](O)[C@@H](O)[C@H]1Cl,inactive
7,COc1c2occc2c(OC)c2c(=O)cc(C)oc12,inactive
8,COc1cc2c(cc1OC)[C@@H]1CC(=O)[C@@H](CC(C)C)CN1CC2,inactive
9,C[C@H](CCC(=O)O)[C@H]1CC[C@H]2[C@@H]3C(=O)C[C@@H]4CC(=O)CC[C@]4(C)[C@H]3CC(=O)[C@]12C,inactive
10,C[C@@H]1C[C@H]2[C@@H]3CCC4=CC(=O)C=C[C@]4(C)[C@@]3(F)[C@@H](O)C[C@]2(C)[C@H]1C(=O)CO,inactive
11,CN(C)CC/C=C1/c2ccccc2COc2ccc(CC(=O)O)cc21,inactive
12,C/C=C/c1ccc(OC)cc1,inactive
13,CN=C(NC#N)Nc1ccc(C2=NNC(=O)CC2C)cc1 (configuration not stated),inactive
14,CCC(C(=O)OCCN(CC)CC)c1ccccc1 (configuration not stated),inactive
15,CC(=O)Oc1ccc(C(=C2CCCCC2)c2ccc(OC(C)=O)cc2)cc1,inactive
16,O=C(Nc1ccc(Cl)c(Cl)c1)C1CC1,inactive
17,CCC(=O)c1c(O)cc(O)cc1O,inactive
18,Cc1cccn2c(=O)c(-c3nnn[nH]3)cnc12,inactive

row,SMILES,Potency
1,CC1(C)O[C@@H]2C[C@H]3[C@@H]4C[C@H](F)C5=CC(=O)CC[C@]5(C)[C@H]4[C@@H](O)C[C@]3(C)[C@]2(C(=O)CO)O1,inactive
2,C[C@]12CC[C@H]3[C@@H](CCC4=CC(=O)CC[C@@]43C)[C@@H]1CC[C@@H]2C(=O)CO,inactive
3,Cc1c(C(N)=O)cc([N+](=O)[O-])cc1[N+](=O)[O-],inactive
4,Cc1c(C(C)C)c(=O)n(-c2ccccc2)n1C,inactive
5,CC(=O)OCC(=O)[C@@]1(O)[C@H](C)C[C@H]2[C@@H]3CCC4=CC(=O)C=C[C@]4(C)[C@@]3(F)[C@@H](O)C[C@@]21C,inactive
6,OCc1ccccc1O,inactive
7,CCN1CCCC1=O,inactive
8,OC[C@H]1O[C@@H](n2cnc3c(=S)nc[nH]c32)[C@H](O)[C@@H]1O,0.266 µM (active)
9,CCOC(=O)c1cccc(N)c1,inactive
10,CC(=O)[C@H]1CC[C@H]2[C@@H]3C[C@H](C)C4=CC(=O)CC[C@]4(C)[C@H]3[C@@H](O)C[C@]12C,inactive
11,NCCCC[C@H](N[C@@H](CCc1ccccc1)C(=O)O)C(=O)N1CCC[C@H]1C(=O)O,inactive
12,Cc1cc(O)c(C(C)C)cc1Cl,inactive
13,COc1cc(/C=C/C(=O)O[C@H]2CC[C@]34C[C@]35CC[C@]3(C)[C@@H]([C@H](C)CCC=C(C)C)CC[C@@]3(C)[C@@H]5CC[C@H]4C2(C)C)ccc1O,inactive
14,CC1(C)O[C@@H]2C[C@H]3[C@@H]4CCC5=CC(=O)CC[C@]5(C)[C@@]4(F)[C@@H](O)C[C@]3(C)[C@]2(C(=O)CCl)O1,inactive
15,Nc1ccc(C(=O)O)cc1,inactive
16,CN1CCN(C(c2ccccc2)c2ccccc2)CC1,inactive
17,CC1(C)O[C@@H]2C[C@H]3[C@@H]4C[C@H](F)C5=CC(=O)C=C[C@]5(C)[C@H]4[C@@H](O)C[C@]3(C)[C@]2(C(=O)CO)O1,inactive
18,Nc1nc2ncc(CNc3ccc(C(=O)N[C@@H](CCC(=O)O)C(=O)O)cc3)nc2c(=O)[nH]1,inactive

# Assay: qHTS of pediatric cancer cell lines to identify multiple opportunities for drug repurposing: Primary screen for SK-N-MC cells (AID 1347093)
# Details: SK-N-MC viability, CellTiter-Glo luminescence, 48 h; series mostly up to 46 µM
# Summary of the method: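 Metabolically active cells were quantified by ATP-dependent luminescence (CellTiter-Glo, 15 min at room temperature) following 48 h treatment. Cells had been plated at 500-1,000 per well and settled for 5 h beforehand.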
row,SMILES,Potency
1,CCN(CC)CCNC(=O)COc1ccc(Cl)cc1,inactive
2,Cc1onc(-c2c(Cl)cccc2Cl)c1C(=O)N[C@@H]1C(=O)N2[C@@H]1SC(C)(C)[C@@H]2C(=O)O,inactive
3,CC(C)(C)NC(=O)[C@@H]1CN(Cc2cccnc2)CCN1C[C@@H](O)C[C@@H](Cc1ccccc1)C(=O)N[C@H]1c2ccccc2C[C@H]1O,inactive
4,C=CCc1ccc(O)c(OC)c1,inactive
5,NCCc1ccn[nH]1,inactive
6,OC[C@H]1O[C@H](O[C@]2(CCl)O[C@H](CCl)[C@@H](O)[C@@H]2O)[C@H](O)[C@@H](O)[C@H]1Cl,inactive
7,COc1c2occc2c(OC)c2c(=O)cc(C)oc12,inactive
8,COc1cc2c(cc1OC)[C@@H]1CC(=O)[C@@H](CC(C)C)CN1CC2,inactive
9,C[C@H](CCC(=O)O)[C@H]1CC[C@H]2[C@@H]3C(=O)C[C@@H]4CC(=O)CC[C@]4(C)[C@H]3CC(=O)[C@]12C,inactive
10,C[C@@H]1C[C@H]2[C@@H]3CCC4=CC(=O)C=C[C@]4(C)[C@@]3(F)[C@@H](O)C[C@]2(C)[C@H]1C(=O)CO,inactive
11,CN(C)CC/C=C1/c2ccccc2COc2ccc(CC(=O)O)cc21,inactive
12,C/C=C/c1ccc(OC)cc1,inactive
13,CN=C(NC#N)Nc1ccc(C2=NNC(=O)CC2C)cc1 (configuration not stated),inactive
14,CCC(C(=O)OCCN(CC)CC)c1ccccc1 (configuration not stated),23.7 µM (active)
15,CC(=O)Oc1ccc(C(=C2CCCCC2)c2ccc(OC(C)=O)cc2)cc1,inactive
16,O=C(Nc1ccc(Cl)c(Cl)c1)C1CC1,inactive
17,CCC(=O)c1c(O)cc(O)cc1O,inactive
18,Cc1cccn2c(=O)c(-c3nnn[nH]3)cnc12,inactive

row,SMILES,Potency
1,CC1(C)O[C@@H]2C[C@H]3[C@@H]4C[C@H](F)C5=CC(=O)CC[C@]5(C)[C@H]4[C@@H](O)C[C@]3(C)[C@]2(C(=O)CO)O1,inactive
2,C[C@]12CC[C@H]3[C@@H](CCC4=CC(=O)CC[C@@]43C)[C@@H]1CC[C@@H]2C(=O)CO,inactive
3,Cc1c(C(N)=O)cc([N+](=O)[O-])cc1[N+](=O)[O-],inactive
4,Cc1c(C(C)C)c(=O)n(-c2ccccc2)n1C,inactive
5,CC(=O)OCC(=O)[C@@]1(O)[C@H](C)C[C@H]2[C@@H]3CCC4=CC(=O)C=C[C@]4(C)[C@@]3(F)[C@@H](O)C[C@@]21C,inactive
6,OCc1ccccc1O,inactive
7,CCN1CCCC1=O,inactive
8,OC[C@H]1O[C@@H](n2cnc3c(=S)nc[nH]c32)[C@H](O)[C@@H]1O,18.8 µM (active)
9,CCOC(=O)c1cccc(N)c1,inactive
10,CC(=O)[C@H]1CC[C@H]2[C@@H]3C[C@H](C)C4=CC(=O)CC[C@]4(C)[C@H]3[C@@H](O)C[C@]12C,inactive
11,NCCCC[C@H](N[C@@H](CCc1ccccc1)C(=O)O)C(=O)N1CCC[C@H]1C(=O)O,inactive
12,Cc1cc(O)c(C(C)C)cc1Cl,inactive
13,COc1cc(/C=C/C(=O)O[C@H]2CC[C@]34C[C@]35CC[C@]3(C)[C@@H]([C@H](C)CCC=C(C)C)CC[C@@]3(C)[C@@H]5CC[C@H]4C2(C)C)ccc1O,inactive
14,CC1(C)O[C@@H]2C[C@H]3[C@@H]4CCC5=CC(=O)CC[C@]5(C)[C@@]4(F)[C@@H](O)C[C@]3(C)[C@]2(C(=O)CCl)O1,inactive
15,Nc1ccc(C(=O)O)cc1,inactive
16,CN1CCN(C(c2ccccc2)c2ccccc2)CC1,inactive
17,CC1(C)O[C@@H]2C[C@H]3[C@@H]4C[C@H](F)C5=CC(=O)C=C[C@]5(C)[C@H]4[C@@H](O)C[C@]3(C)[C@]2(C(=O)CO)O1,inactive
18,Nc1nc2ncc(CNc3ccc(C(=O)N[C@@H](CCC(=O)O)C(=O)O)cc3)nc2c(=O)[nH]1,inactive
